The results in this text go back to PubChem BioAssay (NCI).

Compounds without any hit were thinned out: in the full panel of roughly 83,000, 20% have a hit.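 For each line, cells grew in 96-well plates with the test compound present at a single concentration for 48 hours.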 Unmarked numbers belong to inactive results. Active and inactive are the calls of the source. Rule for the calls: active = growth percent below 10; inactive = the rest.

Among the test systems are T-47D breast; BT-549 breast; MDA-MB-435 melanoma; MCF7 breast; HCT-116 colon; HCC-2998 colon; KM12 colon.
What all share (assay): NCI-60 one-dose screen, 48 h (100 = growth as untreated, 0 = no growth, -100 = all killed)
Common to all, as to conditions: 10 µM unless noted

Consider `N#Cc1c(-c2ccc(Cl)cc2)nc(NN=Cc2cccc(Cl)c2)nc1N1CCOCC1`, for which the growth is 76.6% with T-47D breast; 93.6% in the assay on BT-549 breast; 92% in the assay on MDA-MB-435 melanoma; 85.9% in the assay on MCF7 breast; 70.8% in the assay with HCT-116 colon; 105% in the assay with HCC-2998 colon. Moreover, the growth with KM12 colon was 84%.
Take `Clc1ccc(C2=Nn3c(nnc3-c3cc(Cl)cc(Cl)c3Cl)SC2)cc1`: the growth in the assay with T-47D breast was 63.2%; in the assay on BT-549 breast, 31.4%; in the assay on MDA-MB-435 melanoma, -15.6% (active); in the assay with MCF7 breast, 7.6% (active); with HCT-116 colon it was 13.7%; in the assay on HCC-2998 colon it was -8.03% (active). Moreover, in the assay on KM12 colon, the growth was 23.5%.
Turning to `Cc1c(C(=O)C(SC(=S)N2CCOCC2)SC(=S)N2CCOCC2)nnn1-c1ccc([N+](=O)[O-])cc1`, the growth in the assay with T-47D breast is 92.3%; in the assay with BT-549 breast, 92.5%; in the assay on MDA-MB-435 melanoma it was 105%; with MCF7 breast it was 79.5%; in the assay on HCT-116 colon, 96.5%; in the assay on HCC-2998 colon, 104%. In addition, in the assay with KM12 colon, the growth is 111%.
In the case of `COc1cc(-c2ccc(-c3ccc(C(=N)N)s3)s2)cc(OC)c1OC`, the growth with T-47D breast was 39.3%; in the assay on BT-549 breast, 61.7%; with MDA-MB-435 melanoma it was -34.8% (active); in the assay on MCF7 breast, -6.02% (active); in the assay with HCT-116 colon, -21.5% (active); in the assay with HCC-2998 colon, 49.7%. In addition, the growth in the assay with KM12 colon was 27.7%.
For the molecule `CCOC(=O)c1cc(C(=O)c2cc(OC)cc(OC)c2)n2ccccc12`, the growth in the assay with T-47D breast is 49.3%; with BT-549 breast, 35.7%; in the assay on MDA-MB-435 melanoma, -4.66% (active); with MCF7 breast it was 22.3%; in the assay with HCT-116 colon, 12.2%; in the assay with HCC-2998 colon, 54.7%. In addition, the growth with KM12 colon is 24.2%.
Regarding `CNC1=C(Br)C(=O)c2c(C(=O)OC)c(C)nc(C)c2C1=O`, the growth with T-47D breast is 62.8%; in the assay on BT-549 breast, 104%; with MDA-MB-435 melanoma, -66.8% (active); in the assay on MCF7 breast, 45.2%; in the assay with HCT-116 colon, 25.3%; in the assay on HCC-2998 colon, 69.6%. Further, the growth with KM12 colon was 62.4%.
As for `O=C(Nc1cccc(Cl)c1)Oc1c(Cl)c(Cl)c(Cl)c(Cl)c1Cl`, the growth is 80.1% in the assay with T-47D breast; 88.5% with BT-549 breast; 98.7% in the assay on MDA-MB-435 melanoma; 84.9% with MCF7 breast; 95.7% with HCT-116 colon; 119% in the assay on HCC-2998 colon. Moreover, the growth in the assay on KM12 colon is 102%.
With `CN1CCN(Cc2ccc(NC(=O)c3cncc(C#Cc4cnc(N)c5ncccc45)c3)cc2Cl)CC1`, the growth with T-47D breast is 121%; in the assay with BT-549 breast, 105%; in the assay with MDA-MB-435 melanoma, 94.2%; in the assay with MCF7 breast, 65.6%; in the assay on HCT-116 colon, 14.6%; in the assay with HCC-2998 colon, 106%. For the same molecule, the growth in the assay with KM12 colon was 23%.
Take `CCOC(=O)c1ccc2c(c1)c1c(C)c3cnccc3c(C)c1n2C`: the growth is -23.1% (active) in the assay on T-47D breast; -54% (active) in the assay on BT-549 breast; -65.8% (active) in the assay on MDA-MB-435 melanoma; -28.9% (active) with MCF7 breast; -85.2% (active) in the assay with HCT-116 colon; -70.7% (active) in the assay with HCC-2998 colon. For the same molecule, in the assay with KM12 colon, the growth was -7.02% (active).
In the case of `COc1ccc(NC(=O)CSc2oc(-c3ccccc3)nc2S(=O)(=O)c2ccc(Cl)cc2)c(OC)c1`, the growth in the assay with T-47D breast was 60.5%; with BT-549 breast, 61.7%; in the assay with MDA-MB-435 melanoma it was 86.6%; with MCF7 breast, 73.8%; with HCT-116 colon, 41.6%; with HCC-2998 colon, 83.5%. In addition, in the assay with KM12 colon, the growth is 71.9%.
In the case of `Nc1nc(Nc2ccc([N+](=O)[O-])cc2O)nc(C(Cl)(Cl)Cl)n1`, the growth with T-47D breast is 73.6%; with BT-549 breast, 66.8%; with MDA-MB-435 melanoma, -36.6% (active); with MCF7 breast it was 59.5%; with HCT-116 colon, 70.6%; in the assay on HCC-2998 colon it was 108%. The growth in the assay with KM12 colon is 49.8%.
For the molecule `CCOC(=O)CCC(=O)P(=O)(O)O`, the growth was 98.6% with T-47D breast; 101% with BT-549 breast; 125% in the assay on MDA-MB-435 melanoma; 110% in the assay with MCF7 breast; 86.2% in the assay with HCT-116 colon; 99.8% in the assay on HCC-2998 colon. The growth in the assay with KM12 colon is 112%.
For the molecule `C#C[C@]1(O)CC[C@H]2[C@@H]3CC=C4c5sc(-c6cccc(C)c6)nc5CC[C@]4(C)[C@H]3CC[C@@]21C`, the growth was 78.6% in the assay with T-47D breast; 71.5% in the assay with BT-549 breast; 82.8% in the assay with MDA-MB-435 melanoma; 34.9% in the assay on MCF7 breast; 68.2% with HCT-116 colon; 72.5% in the assay with HCC-2998 colon. Besides, in the assay with KM12 colon, the growth is 54.3%.
On to `COc1ccc(S(=O)(=O)N(C)c2oc(-c3ccc(Cl)cc3)nc2C#N)cc1`, for which the growth is 74.5% with T-47D breast; 74.7% in the assay on BT-549 breast; -3.32% (active) in the assay with MDA-MB-435 melanoma; 52.5% in the assay with MCF7 breast; 72% in the assay with HCT-116 colon; 76.2% with HCC-2998 colon. For the same molecule, in the assay with KM12 colon, the growth is 56.6%.
In the case of `CC(=O)Cc1nsc(NC(=O)c2cc(-c3cc(Cl)ccc3Cl)oc2C)n1`, the growth in the assay on T-47D breast was 87.6%; with BT-549 breast it was 102%; in the assay on MDA-MB-435 melanoma it was 101%; in the assay with MCF7 breast, 97.7%; in the assay on HCT-116 colon, 95.8%; with HCC-2998 colon, 103%. Also, the growth in the assay with KM12 colon was 107%.
Consider `Cc1c(CC(=O)Nc2ccccc2)nnn1-c1ccccc1`, for which the growth with T-47D breast is 101%; in the assay on BT-549 breast, 112%; in the assay on MDA-MB-435 melanoma, 115%; with MCF7 breast it was 99.6%; in the assay on HCT-116 colon, 106%; with HCC-2998 colon, 102%. For the same molecule, the growth in the assay on KM12 colon was 108%.
For the molecule `C=C1CC[C@@H]2[C@](C)(COC(C)=O)[C@H](OC(C)=O)CC[C@@]2(C)[C@@H]1CC(Nc1ccc(S(=O)(=O)Nc2nccc(C)n2)cc1)C1=CCOC1=O` (stereo partly specified), the growth in the assay on T-47D breast is 69.1%; with BT-549 breast, -2.66% (active); in the assay with MDA-MB-435 melanoma it was 0.231% (active); with MCF7 breast it was 0.135% (active); with HCT-116 colon, -32.2% (active); in the assay with HCC-2998 colon, 68.2%. Further, in the assay on KM12 colon, the growth was 13.2%.
For `COc1ccc(CNc2ccc3nc(CCC4CCCCC4)[nH]c3c2)cc1`, the growth in the assay on T-47D breast was 41%; in the assay on BT-549 breast, 96.7%; in the assay with MDA-MB-435 melanoma it was 80.9%; in the assay on MCF7 breast, 68.4%; in the assay on HCT-116 colon, 50.7%; in the assay with HCC-2998 colon, 30.8%. Besides, the growth in the assay with KM12 colon is 79.8%.
